This is a sample that favours compounds with a hit; in the whole collection about 3.5% have one here.
FBW7 act – FBW7 E3 ligase activators, primary screen, biochemical, AlphaScreen, human | F-box/WD repeat-containing protein 7 (Homo sapiens), Q969H0 | normalized activity (activation), % at 26.1 µM | AID 1259310, 2017 | 650,000 tested, 0.13% active | AlphaScreen FBW7–phospho-cyclin E peptide binding, activator screen; in the data active = normalized activity above about 1.9%;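 note: purified mutant Fbw7 with reduced substrate affinity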
GPR151 activ – activators of human GPR151, primary screen, cell-based, PathHunter beta-arrestin, luminescence; PathHunter beta-arrestin GPR151 cells; activation, % at 11.2 µM; 650,000 tested, 1% active; AID 1508602, 2020; in the data active = activation above about 4.9%;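 note: 0% = median of compound wells and 100% = cells with positive control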
MITF inh – MITF inhibitors, primary screen, biochemical, AlphaScreen, human | inhibition, % at 2.6 µM | AlphaScreen MITF homodimerization, bead proximity signal | 650,000 tested, 0.91% active | AID 1259374, 2018; in the data active = inhibition above about 50%;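 note: 0% = vehicle wells with protein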
Target sequence (O75030 whole entry, looked up): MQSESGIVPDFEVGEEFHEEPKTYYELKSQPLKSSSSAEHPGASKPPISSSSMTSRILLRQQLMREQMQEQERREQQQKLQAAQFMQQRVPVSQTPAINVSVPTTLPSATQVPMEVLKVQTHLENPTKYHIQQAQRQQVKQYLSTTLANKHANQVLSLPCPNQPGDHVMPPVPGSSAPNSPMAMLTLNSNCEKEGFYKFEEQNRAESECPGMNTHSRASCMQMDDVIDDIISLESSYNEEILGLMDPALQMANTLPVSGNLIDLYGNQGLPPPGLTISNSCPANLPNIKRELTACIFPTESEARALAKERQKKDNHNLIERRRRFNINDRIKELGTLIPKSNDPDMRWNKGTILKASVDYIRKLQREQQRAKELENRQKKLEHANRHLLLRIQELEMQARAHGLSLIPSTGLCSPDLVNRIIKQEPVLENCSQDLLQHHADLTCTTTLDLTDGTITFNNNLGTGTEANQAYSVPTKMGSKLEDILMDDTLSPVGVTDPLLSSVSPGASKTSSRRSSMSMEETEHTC
TEAD-YAP block – TEAD-YAP interaction inhibition, primary screen, TEAD-YAP interaction inhibitor project, luminescence, HEK-TIYL cells | TEAD-Gal4/YAP UAS-luciferase luminescence | inhibition, % at 9.12 µM | 640,000 tested, 1.4% active | AID 1259422, 2018; in the data active = inhibition above about 32%;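 note: 0% = median of test compound wells and 100% = reference inhibitor wells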
GPR151 confirm – GPR151 activators, triplicate retest, confirmation, cell-based, PathHunter beta-arrestin, luminescence; GPR151 PathHunter beta-arrestin cells, 90 min; % of EA-reagent control over plate median; shares compounds with GPR151 activ; 6,700 tested, under 10 active; activation, % at 11.2 µM; AID 1508609, 2020;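 active = mean percent activation across replicates above the confirmation screen cutoff of 4.91%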
GPR119 counter – GPR119 activators in beta-arrestin cells, counter-screen for GPR151 activator project, cell-based, PathHunter beta-arrestin, luminescence, triplicate; 6,700 tested, 0.3% active; activation, % at 11.2 µM; shares compounds with GPR151 activ; 90 min; 0 = compound-well median, 100 = enzyme-acceptor control;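 active = mean percent activation in the counterscreen above 29.09%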;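 note: counterscreen on off-target GPR119 to flag nonselective hits from the GPR151 activator screen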
Active calls of the source: *; . = not tested or not shown.

SMILES	FBW7 act	GPR151 activ	MITF inh	TEAD-YAP block	GPR151 confirm	GPR119 counter
CCSc1nc2c(c(=O)n(C)c(=O)n2C)n1Cc1c(F)cccc1Cl	0	5.2*	22	4	0	-1
CCOC(=O)CSc1nc2c(sc(=S)n2Cc2ccccc2)c(=O)n1Cc1ccccc1	0	6.0*	-10	-14	0	-4
CCOC(=O)C1=C(C)N=c2s/c(=C\c3cc(Br)c(OC)cc3OC)c(=O)n2C1c1ccc(OC(C)C)cc1 (stereo not drawn)	0	2	3	-2	.	.
CC(=O)Nc1cccc(-c2csc(Nc3ccccc3Cl)n2)c1	0	5.0*	1	-67	0	5
CC1=C(C(=O)N2CCN(Cc3ccc4c(c3)OCO4)CC2)C2(CCC(C)CC2)OC1=O (stereo not drawn)	0	6.5*	11	-2	0	-1
Cc1cc(C)nc(SCC(=O)NNC(=O)c2ccccc2Br)n1	0	6.0*	20	11	0	0
CC1CC(C)CN(C(=O)c2ccc(N3CC4CC(C3)c3cccc(=O)n3C4)c(NC(=O)c3ccc(F)cc3)c2)C1 (stereo not drawn)	0	6.3*	-8	-6	0	5
O=[N+]([O-])c1cc(CN2CCc3ccccc3C2)c(O)c2ncccc12	-1	0	21	9	.	.
O=C(O)c1cc(-c2ccc3ccccc3c2)n[nH]1	0	-4	12	3	.	.
CS(=O)(=O)c1cccc(S(=O)(=O)N2CCN(Cc3ccccc3)CC2)c1	0	0	-12	6	.	.
CCN(C(=O)CSc1nc2cc(C(=O)OC)ccc2c(=O)n1CCc1ccc(S(N)(=O)=O)cc1)c1cccc(C)c1	0	0	30	14	.	.
Cn1c(COc2ccccc2)c(C#N)c2ccccc21	0	-1	0	-41	.	.
Cc1ccccc1NC(=O)C1CCCN1C(=O)Nc1ccccc1 (stereo not drawn)	0	-1	15	10	.	.
OCc1ccccc1NC(=S)Nc1cccnc1	0	5.8*	12	0	-1	-10
Cc1nc(NCCC2=CCCCC2)c2c3c(sc2n1)CCCC3	0	-1	0	-38	.	.
Cc1ccc(C(=O)N/N=C/c2ccc([N+](=O)[O-])s2)cc1	0	0	-4	26	.	.
CCOc1ccccc1NC(=O)c1ccccc1NS(=O)(=O)c1ccccc1	0	5.9*	-18	2	2	13
OC1CCC(Nc2ccc3ncc(-c4ccc5ccccc5c4)n3n2)CC1 (stereo not drawn)	0	1	-15	0	.	.
COC(=O)CN(c1ccccc1OC)S(=O)(=O)c1ccc(OC)cc1	0	7.1*	-2	2	0	2
Cc1ccccc1-c1nc(C#N)c(NC2CC2)o1	0	0	14	-7	.	.
Cc1cnc(N2CCC(N3CCOCC3)CC2)nc1NCCN(C(C)C)C(C)C	0	6.7*	-9	1	-1	6
CCc1nc(-n2nc(C)cc2N)c2c3c(sc2n1)CCCC3	0	6.5*	-3	-2	1	-8
COC(=O)c1ccccc1NC(=O)CSc1n[nH]c(-c2ccccc2)n1	1	5.0*	11	4	-1	-13
O=C(O)c1ccc(N2C(=O)/C(=C\c3ccco3)SC2=S)cc1O	0	0	38	-8	.	.
COc1ccc(CCc2nnc(CCC(=O)NCCc3ccccc3F)o2)cc1	0	6.5*	1	-4	0	-4
CC1CN(C(=O)CCC(=O)N2CCOCC2)c2ccccc2O1 (stereo not drawn)	0	8.3*	4	8	-1	-19
CCNc1nc(NCCN2CCOCC2)c2ncn(-c3ccsc3)c2n1	0	6.5*	0	33*	-2	-10
O=C(NCc1nnc(SCC(=O)N2N=C(c3cccs3)CC2c2ccc(F)cc2)n1CCc1ccccc1)c1ccc([N+](=O)[O-])cc1 (stereo not drawn)	0	-2	-2	6	.	.

Screening results as filed in PubChem.
